PHOSPHO1 block = PHOSPHO1 (human) inhibition; Q8TCT1; recombinant PHOSPHO1, absorbance phosphatase assay; inhibition, % at 13.3 µM; 1.1% of 290,000 active; AID 1565; in the data active = inhibition above about 60%
MITF TRPM1 HTS = increases MITF-driven TRPM1 promoter luciferase signal. 0.75% of 300,000 active. activation, % at 12.5 µM. AID 588334. SK-MEL-5 TRPM1-promoter luciferase, 24 h; % of positive control, neutral wells = 0;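 active = mean activation of at least 80% with every replicate also reaching 80%; inconclusive = mean reaches 80% but some replicate falls short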;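 also: 0% = neutral control wells and 100% = parthenolide positive control wells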
Wnt bcat act = activates Wnt/beta-catenin signaling in a reporter cell assay; activator, plate reader; activation, % at 9.35 µM; 1.2% of 300,000 active; in the data active = activation above about 30%, passing the limit was not always enough; inconclusive = no clear call, values can overlap the other calls;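 also: 0% = neutral control wells and 100% = positive control wells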
A3A deaminase = human APOBEC3A DNA deaminase inhibition; P31941; recombinant A3A, FAM/TAMRA ssDNA deamination fluorescence; inhibition, % at 20 µM; 0.41% of 330,000 active;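 active = at least 40% inhibition at 20 µM here, with at most 30% in a related deaminase screen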;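 also: plate controls were A3A with DMSO for no effect and wells lacking A3A enzyme for full effect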
Target sequence (P31941 whole entry, looked up): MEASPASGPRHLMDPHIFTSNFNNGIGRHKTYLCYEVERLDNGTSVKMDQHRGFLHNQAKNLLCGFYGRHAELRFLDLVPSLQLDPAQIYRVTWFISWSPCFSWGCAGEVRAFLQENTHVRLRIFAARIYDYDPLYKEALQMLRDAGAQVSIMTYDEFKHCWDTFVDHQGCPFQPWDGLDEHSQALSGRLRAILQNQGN
esBAF inh = blocks esBAF chromatin remodeling in mouse ES cells; Bmi1-luciferase knock-in reporter, 24 h; 100% = twice the neutral-well signal; reporter increase, % at 12.5 µM; 2% of 350,000 active; in the data active = activation above about 40%; inconclusive = no clear call, values can overlap the other calls;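 also: 0% = median of the plate's neutral control wells and 100% = double that signal; a rise in the Bmi1 reporter signal indicates esBAF inhibition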
A3G deaminase = blocks human APOBEC3G single-stranded DNA deamination; Q9HC16; recombinant A3G, ssDNA deamination FAM/TAMRA fluorescence; inhibition, % at 20 µM; 0.28% of 330,000 active; AID 493012;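 active = inhibition of at least 40% at 20 µM, with no more than 30% in the related APOBEC3A deaminase screen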;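 also: plate controls were DMSO wells with A3G for no effect and wells lacking A3G enzyme for full effect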
Target sequence (Q9HC16 whole entry, looked up): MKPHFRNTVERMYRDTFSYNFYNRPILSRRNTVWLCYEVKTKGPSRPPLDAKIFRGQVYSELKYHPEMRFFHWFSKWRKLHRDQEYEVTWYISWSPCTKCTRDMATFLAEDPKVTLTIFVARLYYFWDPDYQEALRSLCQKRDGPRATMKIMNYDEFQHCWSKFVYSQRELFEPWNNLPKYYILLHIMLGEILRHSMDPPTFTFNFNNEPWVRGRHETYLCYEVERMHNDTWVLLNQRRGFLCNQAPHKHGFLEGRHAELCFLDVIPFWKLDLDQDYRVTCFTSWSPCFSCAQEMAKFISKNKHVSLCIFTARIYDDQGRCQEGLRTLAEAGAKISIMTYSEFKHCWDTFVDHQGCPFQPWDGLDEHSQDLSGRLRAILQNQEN
Active calls of the source: *. Hits are enriched below; roughly 3.6% of the tested compounds scored in any of these assays.

How did COc1ccc(OC)c(C2C(C#N)=C(N)N(N(C)C)C3=C2C(=O)CC(C)(C)C3)c1 (stereo unspecified) do in these assays?
MITF TRPM1 HTS: 3.9; Wnt bcat act: -0.1; A3A deaminase: -2.5; A3G deaminase: -0.8

What do the screens show for `O=C(c1cc2ccccc2o1)c1cccs1`?
PHOSPHO1 block: 12.2; Wnt bcat act: 57.9*; A3A deaminase: -0.8; esBAF inh: inconclusive; A3G deaminase: -3.9

What do the screens show for `CC(C)C(=O)Nc1ccc2c(c1)C(=O)N(C)[C@@H]1CC[C@@H](CC(=O)N[C@H](C)c3ccccc3)O[C@H]1CO2`?
esBAF inh: -1.3

How did COC(=O)c1ccc(C2NC(=O)c3c(sc(C)c3C)N2)cc1 (stereo unspecified) do in these assays?
PHOSPHO1 block: -14.7; MITF TRPM1 HTS: 16.1; Wnt bcat act: 3.6; A3A deaminase: -5.3; A3G deaminase: -4.4

How did CCCn1cnc2c(N)c(C)c(C)cc21 do in these assays?
PHOSPHO1 block: 72.8*; A3A deaminase: 2.0; A3G deaminase: -4.7

Results for C[C@H]1CN([C@@H](C)CO)C(=O)c2cc(C3=CCCC3)cnc2O[C@H]1CN(C)Cc1cccnc1 ?
esBAF inh: 4.7

How did C=CCNC(=O)C1CC1(c1cccc(C)c1)c1cccc(C)c1 (stereo unspecified) do in these assays?
Wnt bcat act: 42.4*; A3A deaminase: 3.3; A3G deaminase: 3.4

What do the screens show for `O=C1CCCC(O)=C1N=Nc1ccc2c(c1)OCO2`?
PHOSPHO1 block: 24.2; MITF TRPM1 HTS: 18.8; Wnt bcat act: 45.5*; A3A deaminase: 3.7; A3G deaminase: 0.2

How did Cc1nc2ccccc2c(=O)n1/N=C/c1ccc(N(C)C)cc1 do in these assays?
PHOSPHO1 block: -16.9; MITF TRPM1 HTS: 18.7; Wnt bcat act: 0.2; A3A deaminase: -0.2; esBAF inh: -2.5; A3G deaminase: 0.1

Results for Cc1nn(-c2nc3ccccc3s2)c(C)c1Oc1ccccc1O ?
PHOSPHO1 block: 1.5; MITF TRPM1 HTS: 76.8; A3A deaminase: 1.4; esBAF inh: 44.8*; A3G deaminase: 8.5

What do the screens show for `O=c1c2ccccc2nnn1Cc1ccccc1`?
PHOSPHO1 block: -3.6; MITF TRPM1 HTS: 1.9; Wnt bcat act: 4.5; A3A deaminase: -0.5; esBAF inh: 0.6; A3G deaminase: -5.0

How did COc1ccc(CCC(=O)Nc2ccc(-c3noc(-c4ccc(OC)c(OC)c4)n3)cc2)cc1 do in these assays?
PHOSPHO1 block: 3.6; MITF TRPM1 HTS: 15.0; A3A deaminase: 1.4; esBAF inh: 42.8*; A3G deaminase: -3.6

Results for O=C(c1ccccc1O)N1CCOCC1 ?
PHOSPHO1 block: -0.8; MITF TRPM1 HTS: -1.2; Wnt bcat act: 4.2; A3A deaminase: -8.4; esBAF inh: -2.7; A3G deaminase: -5.8

How did CC(=O)N1CCN(c2ccc(NC(=O)c3cc4ccccc4o3)cc2)CC1 do in these assays?
PHOSPHO1 block: -6.3; MITF TRPM1 HTS: 7.7; Wnt bcat act: 3.1; A3A deaminase: 3.2; esBAF inh: 3.7; A3G deaminase: -2.8

How did COc1ccc(NC(=O)c2cc3ccccc3o2)cn1 do in these assays?
PHOSPHO1 block: 25.3; MITF TRPM1 HTS: 104.0*; Wnt bcat act: 42.8*; A3A deaminase: -3.3; esBAF inh: 68.5*; A3G deaminase: -10.0

How did Cc1sc2nc(N)sc2c1C do in these assays?
PHOSPHO1 block: 89.5*; MITF TRPM1 HTS: -4.4; Wnt bcat act: -1.7; A3A deaminase: -6.5; esBAF inh: -9.8; A3G deaminase: -9.4

Results for C[C@@H]1CN([C@H](C)CO)C(=O)Cc2cc(NC(=O)Cc3cn(C)c4ccccc34)ccc2O[C@@H]1CN(C)Cc1ccncc1 ?
esBAF inh: 2.3

How did COc1ccc(-c2cn3nc(C)c(C)nc3n2)cc1OC do in these assays?
MITF TRPM1 HTS: inconclusive; Wnt bcat act: inconclusive; A3A deaminase: -3.7; esBAF inh: 46.7*; A3G deaminase: -6.4

Results for C[C@H]1CN([C@@H](C)CO)C(=O)c2cccc(NC(=O)NC3CCCCC3)c2O[C@@H]1CN(C)C(=O)Nc1ccccc1 ?
esBAF inh: 1.2

How did C[N+]1(CCOS(=O)C23CC4CC(CC(C4)C2)C3)CCOCC1 (stereo unspecified) do in these assays?
PHOSPHO1 block: 81.0*; MITF TRPM1 HTS: 3.4; A3A deaminase: 38.1; esBAF inh: -6.4; A3G deaminase: 23.7

Results for C[C@@H]1CN([C@H](C)CO)C(=O)c2c(c3ccccc3n2C)-c2ccccc2CO[C@@H]1CN(C)C(=O)Nc1ccc2c(c1)OCO2 ?
Wnt bcat act: -1.8; esBAF inh: 3.0

How did CN(CC(=O)N1CCCCCC1)S(=O)(=O)c1ccc(Br)s1 do in these assays?
PHOSPHO1 block: -5.8; A3A deaminase: -1.9; A3G deaminase: 3.9

Results for Cc1ccc2oc(C(=O)Nc3nonc3C)c(C)c2c1 ?
PHOSPHO1 block: 38.0; MITF TRPM1 HTS: 74.5; Wnt bcat act: 12.4; A3A deaminase: -6.5; esBAF inh: 36.3; A3G deaminase: -7.6

What do the screens show for `O=C(COc1ccc(Cl)cc1Cl)OCn1nnc2ccccc2c1=O`?
PHOSPHO1 block: -15.7; MITF TRPM1 HTS: -0.8; Wnt bcat act: 7.0; A3A deaminase: 0.9; A3G deaminase: -3.8

Results for N#C/C(C(=O)N1CCOCC1)=C1/SC(Cc2ccccc2Cl)C(=O)N1c1ccccc1 (stereo unspecified) ?
PHOSPHO1 block: -15.4; MITF TRPM1 HTS: 3.0; Wnt bcat act: 34.7*; A3A deaminase: -1.2; A3G deaminase: -2.2

Results for CC(=O)N(C)C[C@@H]1Oc2ncc(-c3ccc(C#N)cc3)cc2C(=O)N([C@H](C)CO)C[C@@H]1C ?
esBAF inh: 4.4

How did COc1ccc(S(=O)(=O)Nc2ccc3c(c2)C(=O)N([C@@H](C)CO)C[C@@H](C)[C@H](CN(C)CC2CC2)OCCCC[C@H](C)O3)cc1 do in these assays?
esBAF inh: 0.4

What do the screens show for `C[n+]1cccc2ccc3c(c21)OC(N)=C(C#N)C3c1ccccc1` (stereo unspecified)?
PHOSPHO1 block: 3.3; Wnt bcat act: 1.6; A3A deaminase: 33.7; esBAF inh: 3.4; A3G deaminase: 13.0

Results for O=c1c2ccccc2oc2c1oc1ccccc12 ?
MITF TRPM1 HTS: 102.8*; Wnt bcat act: 25.3; A3A deaminase: 6.8; esBAF inh: 54.2*; A3G deaminase: 6.9

Results for N#CC1=C(N)Oc2cc3ccccc3cc2C1c1cccs1 (stereo unspecified) ?
PHOSPHO1 block: 62.2*; MITF TRPM1 HTS: -19.2; Wnt bcat act: -4.3; A3A deaminase: -1.7; esBAF inh: -8.7; A3G deaminase: -3.4

What do the screens show for `C[C@@H]1CN([C@@H](C)CO)C(=O)Cc2cc(N(C)C)ccc2O[C@H]1CN(C)S(=O)(=O)c1ccccc1`?
esBAF inh: -4.4

What do the screens show for `C[C@@H]1CN([C@@H](C)CO)C(=O)c2cc(NC(=O)Nc3ccc(C(F)(F)F)cc3)ccc2O[C@H]1CN(C)S(=O)(=O)c1ccccc1`?
esBAF inh: -9.5

What do the screens show for `COc1ccc(NC(=O)N[C@H]2CC[C@H](CCNC(=O)Cc3ccncc3)O[C@H]2CO)cc1`?
esBAF inh: -1.3

Assay outcomes as filed in PubChem.
